Assay outcomes: PubChem, National Center for Advancing Translational Sciences (NCATS)
RE007 growth inh: less growth of the S. pombe RE007 Vpr strain | S. pombe RE007 Vpr strain, BacTiter-Glo ATP luminescence, 24 h | 360,000 compounds, 0.21% hits | Potency, µM (top dose mostly 92.2 µM), without a hit: top-dose activity change, negative = less growth, usual class: inhibitors; active = well fitted falling curve with a large enough effect; inconclusive = small, poorly fitted or top-dose-only effect; inactive = no such curve, though single readings can be large or run the other way; also: % is scaled to controls: 0 for no effect and ±100 for the full control effect; nearly all actives have a fitted effect of over 50% in size
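Fission yeast strain RE007, carrying one chromosomally integrated HIV-1 vpr copy, was seeded at OD 0.01 in PMG+AL medium with 23 nL pinned compound. After 24 h at 30 °C and 99% humidity, viability was read by BacTiter-Glo luminescence.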
AMA1 RON2 block: AMA1-RON2 (P. falciparum) interaction inhibition; AlphaScreen AMA1-biotinylated RON2 peptide binding; Potency, µM (highest dose often 58.2 µM), for inactives: top-dose activity change, negative = inhibition, usual class: inhibitors; 360,000 compounds, 0.2% hits;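 also: 0% = vehicle wells and -100% = peptide control; nearly all actives have a fitted effect of over 45% in size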
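AMA1 (3D7) with his tag at 25 nM final met compounds first, then biotinylated RON2 peptide at 25 nM; detection used donor plus acceptor beads, 10 µg/mL apiece, read by AlphaScreen after 30 min at room temperature.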
TbPYK inhibitor: T. brucei pyruvate kinase inhibition. TbPYK enzyme, Kinase-Glo Plus ATP luminescence, 45 min. Potency, µM (highest dose often 76.8 µM), inactives show at the highest dose activity, negative = inhibition, most hits filed as inhibitors. AID 624173. 410,000 compounds, 0.12% hits. Q57TT1; also: % is scaled to controls: 0 for no effect and ±100 for the full control effect; nearly all actives have a fitted effect of over 50% in size
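Screened from lowest to highest concentration, compounds were pinned into TbPYK/substrate mixtures, and ADP (130 uM final) was added. Plates sat at room temperature for 45 min prior to Kinase-Glo Plus detection by luminescence.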
NS1 function inh: influenza NS1 inhibition | 270,000 compounds, 0.4% hits | AID 2326 | Potency, µM (top dose mostly 46.1 µM), inactives show at the top dose activity, positive = more growth; calls by dose curve; also: actives are rising curves; nearly all actives have a fitted effect of over 50% in size
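S. cerevisiae expressing influenza A NS1, grown in glucose, washed, then diluted 1:100 into pH 6.0 -URA galactose medium with 23 nl compound. Growth recovery read as OD600; NS1-free strain serves as control.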
LmPK inh: LmPK (Leishmania mexicana) enzyme inhibition; Q27686; purified LmPK, Kinase-Glo ATP luminescence, 1 h; Potency, µM (doses to about 57.5 µM), inactives show top-dose activity change, negative = inhibition, usual class: inhibitors; 290,000 compounds, 0.37% hits; also: % is scaled to controls: 0 for no effect and ±100 for the full control effect
Target sequence (Q27686 whole entry, looked up): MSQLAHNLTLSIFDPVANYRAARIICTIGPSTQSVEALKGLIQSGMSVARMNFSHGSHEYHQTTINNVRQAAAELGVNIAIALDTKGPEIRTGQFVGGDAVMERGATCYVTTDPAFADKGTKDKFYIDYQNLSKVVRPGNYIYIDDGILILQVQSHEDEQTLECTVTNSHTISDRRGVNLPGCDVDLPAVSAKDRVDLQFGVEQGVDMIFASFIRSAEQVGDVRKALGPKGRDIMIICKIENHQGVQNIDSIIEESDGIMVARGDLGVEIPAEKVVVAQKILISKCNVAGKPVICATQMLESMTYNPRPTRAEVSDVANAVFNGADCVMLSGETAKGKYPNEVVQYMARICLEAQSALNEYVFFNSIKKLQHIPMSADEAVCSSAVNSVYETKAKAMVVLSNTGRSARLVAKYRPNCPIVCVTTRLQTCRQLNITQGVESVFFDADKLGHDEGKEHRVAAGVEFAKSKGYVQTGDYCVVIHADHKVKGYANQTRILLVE
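Screened at intermediate enzyme activity to detect both inhibitors and activators: LmPK at 0.1 nM, with a 0.5 nM enzyme column as activation reference. PEP 0.5 mM, ADP 0.1 mM; ATP detected by luminescence after 1 h.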
An asterisk follows results filed as active; u = inconclusive; x = no result shown; ! = not active in a repeat; [ ] = remark or other dose. This is a sample that favours compounds with a hit; in the whole collection about 0.92% have one here. Unless noted, calls follow the shape of the dose curve; as a rule, active = well fitted curve in the direction sought with a large enough effect; inconclusive = small, poorly fitted or top-dose-only effect, or another doubt; inactive = no such curve, though single readings can be large; an effect the other way counts as inactive or inconclusive. Potency is read from the fitted curve at half-maximal effect.

SMILES	RE007 growth inh	AMA1 RON2 block	TbPYK inhibitor	NS1 function inh	LmPK inh
COC(=O)C[C@H]1c2ccccc2C2=C(C[C@@H](C)[C@H]3C(=O)NC(=O)[C@@H]23)N1C(=O)OC	x	x	x	x	2%[11.5 µM]
S=c1[nH]nc(COc2ccc(Cl)cc2)n1C1CCCCC1	2%	10%	u	12%	u
CN(C)c1ccc(CC(=O)N2CCCC(c3cc(C(=O)Nc4ccc(C(C)(C)C)cc4)no3)C2)cc1 (stereo unspecified)	0%	13µM*	-12%	x	x
Cc1cc(NCc2ccccn2)n2ncc(-c3ccc(Cl)cc3)c2n1	28µM*	100%	-2%	-6%	-4%
CCOC(=O)[C@H](CCc1ccccc1)N[C@H]1CCCN2CCC[C@@H](C(=O)O)N2C1=O	x	x	4%	x	x
Oc1ccccc1N=N/C(=N/Nc1ccccc1O)c1ccccc1	-5%	9%	-5%	x	x
Cc1ccc(NC(=[OH+])c2cc3ccccc3cc2O)c(C)c1.Cc1ccc(NC(=[OH+])c2cc3ccccc3cc2O)c(C)c1.[Ni]	x	x	x	0%	x
Cc1ccc(CN2C(=O)C(=O)c3cc(Br)cc(C)c32)cc1	x	x	-7%	x	x
COc1ccc(C(c2nnnn2CCc2ccccc2)N2CCN(C3CCCC3)CC2)cc1 (stereo unspecified)	-8%	9%	0%	-5%	-1%
Cc1cccc(OCc2n[nH]c(=S)n2C2CCCCC2)c1	1%	8%	13µM*	-17%	18µM*
Cc1cc(Cc2cc(C)c(N)cc2N)c(N)cc1N	x	x	x	8.9µM*	x
COc1ccc2cc1Oc1ccc(cc1)CC1c3c(cc(OC)c4c3Oc3cc5c(cc3O4)CCNC5C2)CCN1C (stereo unspecified)	2%	14µM*	0%	0%	2%
Cc1ccc(C(=O)Nc2onc3c2CCCC3)cc1	x	x	-6%	x	x
CCN(CC)c1ccc2nc3c4ccccc4c(=O)cc-3oc2c1	1%	-8%	-12%	1%	-2%
CC1(OC(=O)c2ccc(Cl)nc2)C(=O)C=c2cc(-c3ccsc3)ncc2=C1OC(=O)C1CCCC1 (stereo unspecified)	x	x	x	x	-1%[11.5 µM]
Cc1ccc(N2CCN(c3ncccc3[N+](=O)[O-])CC2)c(C)c1	13%	13µM*	0%	-5%	2%
c1nc(N2CC2)c2cnn([C@@H]3CCCCO3)c2n1	x	x	x	-4%	x
CC[C@]1(O)C[C@H]2CN(CCC3=c4ccccc4=N[C]3[C@@](C(=O)OC)(c3cc4c(cc3OC)N(C)[C@H]3[C@@](O)(C(N)=O)[C@H](O)[C@]5(CC)C=CCN6CC[C@]43[C@@H]65)C2)C1	x	x	-7%	x	x
COc1ccc(C(=O)NCC(c2ccc(N(C)C)cc2)N2CCc3ccccc32)cc1 (stereo unspecified)	x	x	-6%	x	x
COc1cc2cccc(OC)c(=O)c2c(O)c1OC	-14%	-12%	3%	-4%	-4%
CN1/C(=C/c2cc[n+](C)c3ccccc23)C=Cc2ccccc21	10µM*	-27%	-25%	x	u
COc1ccc(-c2csc3c2[N+]2=CCC=C2C3=O)cc1	x	x	x	-15%	x
Cc1ccc([C@@]2(C)CC/C(=N/N=C3\CC[C@](C)(c4ccc(C)c(C)c4)c4cc(C)c(C)cc43)c3cc(C)c(C)cc32)cc1C	x	x	x	-6%	x
CCN1/C(=C/c2ccc3ccccc3[n+]2CC)C=Cc2ccccc21	22µM*	u	32µM*	-266%	14µM*
O=C(O)C1CSC(c2coc3ccccc3c2=O)N1 (stereo unspecified)	40µM*	2%	-11%	-33%	-2%
SMILES	RE007 growth inh	AMA1 RON2 block	TbPYK inhibitor	NS1 function inh	LmPK inh
c1cc(CNc2ccc3c(c2)OCO3)ccn1	-8%	-10%	-22%	2%	-4%
Cc1ccc(-n2c(-c3c(-c4ccccc4)noc3C)n[nH]c2=S)cc1	-6%	70%	u	2%	11µM*
CCCCCCCC1=Cc2ccc(F)cc2C(C(C(C)=O)C(=O)OC)N1C(=O)OC (stereo unspecified)	x	x	x	x	1%[11.5 µM]
Cc1occc1C(=O)N/N=C/c1ccc(N(C)C)cc1	u	-11%	u	-42%	10µM*
O=C1c2ccccc2-c2onc3ccc(NCc4ccco4)c1c23	28µM*	132%	-23%	-111%	-26%
Nc1ccc(N=Nc2ccc(N)cc2)cc1	-18%	-10%	3%	x	-1%
Cc1ccc(NC(=O)c2cc(N3C(=O)C=CC3=O)ccc2Cl)cc1C	10µM*	-7%	u	-22%	28%
Cc1ccc(OCc2n[nH]c(=S)n2C2CCCCC2)cc1	-15%	8%	u	0%	8.9µM*
COC1=C(Nc2ccc(OC)cc2)C(=O)C(OC)=C(Nc2ccc(OC)cc2)C1=O	-9%	-2%	0%	x	x
O=C(O)CCn1cc(C=C2C(=O)NC(=S)NC2=O)c(-c2cc3ccccc3oc2=O)n1	-8%	-13%	14µM*	2%	6%
Cc1ccc(CNc2ccc3c(c2)OCO3)cc1	-20%	u	-8%	2.8µM*	-1%
CCOc1ccc(N2C(=O)CC(SCCN)C2=O)cc1 (stereo unspecified)	20µM*	u	0%	-4%	-28%
S=C(SSC(=S)N1CCOCC1)N1CCOCC1	1%[18.4 µM]	89%	3.2µM*	x	x
CCN(CC)CCC[C@H](C)Nc1c2ccc(Cl)cc2nc2ccc(OC)cc12	x	x	-6%	x	x
COc1ccc(N2C(=O)CC(N3CCC(n4c(=O)[nH]c5ccccc54)CC3)C2=O)cc1 (stereo unspecified)	28µM*	-4%	0%	-18%	0%
CN(CCO)c1cc(N2CCCCC2)c2nonc2c1[N+](=O)[O-]	14%	1.8µM*	12%	x	0%
COc1ccc(-c2cnc(SCC(=O)Nc3ccc4c(c3)OCO4)n2Cc2ccco2)cc1	6%	14µM*	-1%	-56%	-3%
Cc1cc(Cl)ccc1NC(=O)CCS(=O)(=O)c1ccc2c(c1)CC(C)N2C(=O)C1CC1 (stereo unspecified)	x	x	-6%	x	x
COc1ccc(N2C(=O)/C(=C/C=C/c3ccccc3[N+](=O)[O-])C(=O)NC2=S)cc1	-8%	49%	20µM*	x	-2%
CCN(CC)c1ccc2c(-c3ccc(S(=O)(=O)O)cc3S(=O)(=O)[O-])c3ccc(=[N+](CC)CC)cc-3oc2c1	u	14µM*	-23%	10%	u
Nc1nonc1C(=O)NCCN=Cc1ccccc1O	7%	15%	1%	-12%	-10%
Cc1cccc(N2C(=O)CC(N3CCC(c4nc5ccccc5[nH]4)CC3)C2=O)c1 (stereo unspecified)	28µM*	19%	0%	-94%	-10%
Cc1ccnc2nc(C(=O)Nc3ccc4c(c3)OCO4)nn12	-10%	-7%	-21%	-6%	16µM*
O=C(O)CSC1CC(=O)N(c2cccc(Cl)c2)C1=O (stereo unspecified)	0%	4%	1%	-11%	3%
